In PubChem BioAssay AID2165 (The Scripps Research Institute Molecular Screening Center, 2009):
The source made the active and inactive calls. No stated cut-off is given here; in the data, active means IC50 below about 9 µM; inactive means the rest.

tested on: Ba/F3 Cytotoxicity; assay: JAK2V617F kinase, IRF1 reporter and Ba/F3 cytotoxicity panel, late-stage follow-up, HEL and Ba/F3 cells (AID 2165)

| Compound | IC50 |
| --- | --- |
| COc1cc2ncnc(Sc3ccc(C)cc3)c2cc1OC | 3.68 µM (active) |
| Cc1cc(C)cc(NC(=O)COc2cccc(C)c2)c1 | > 40 µM (inactive) |
| COc1ccc(Cl)cc1NC(=O)NC(C)c1ccncc1 (stereo not drawn) | > 40 µM (inactive) |
| N#C/C(=C\c1ccc(O)c(O)c1)C(=O)NCCCCc1ccccc1 | 0.33 µM (active) |
| COc1ccc(C=CC(=O)c2c3c(c(C)[nH]c2=O)CCCC3)cc1 | 4.38 µM (active) |
| Cc1[nH]c(=O)c(C(=O)C=Cc2ccc(Cl)cc2)c2c1CCCC2 | 2.48 µM (active) |
| Cc1[nH]c(=O)c(C(=O)C=Cc2ccc(I)cc2)c2c1CCCC2 | > 40 µM (inactive) |
| COc1ccccc1/C=C/C(=O)c1c2c(c(C)[nH]c1=O)CCCC2 | 1.06 µM (active) |
| Cc1cccc(OCC(=O)Nc2cccc(O)c2)c1 | > 40 µM (inactive) |
| COc1cc2ncnc(Nc3ccc(O)c(Br)c3)c2cc1OC | 3.64 µM (active) |
| Cc1cccc(OCC(=O)Nc2cccc(C)c2C)c1 | > 40 µM (inactive) |
| COc1cc(/C=C(\C#N)C(N)=O)cc(CSc2nc3ccccc3s2)c1O | 7.61 µM (active) |
| Cc1ccc(C=CC(=O)c2c3c(c(C)[nH]c2=O)CCCC3)cc1 | 3.34 µM (active) |
| COc1cc2ncnc(Nc3ccccc3)c2cc1OC | > 40 µM (inactive) |
| Cc1[nH]c(=O)c(C(=O)C=Cc2ccc(C(C)C)cc2)c2c1CCCC2 | 2.74 µM (active) |
| COc1cc2ncnc(NC3CCCCC3)c2cc1OC | > 40 µM (inactive) |
| Cc1[nH]c(=O)c(C(=O)C=Cc2ccccc2Cl)c2c1CCCC2 | 0.16 µM (active) |
| C/C(=C\c1ccccc1F)C(=O)c1c(C)cc(C)[nH]c1=O | > 40 µM (inactive) |
| Cc1ccc(O)c(NC(=O)COc2ccc(Cl)cc2)c1 | 1.39 µM (active) |

| Compound | IC50 |
| --- | --- |
| COc1cccc(Nc2ncnc3cc(OC)c(OC)cc23)c1 | > 40 µM (inactive) |
| COc1cc2ncnc(Nc3cccc(C)c3)c2cc1OC | > 40 µM (inactive) |
| CCOc1cc2ncnc(Nc3cccc(Br)c3)c2cc1OCC | 3.16 µM (active) |
| COc1cc2ncnc(NC(C)C)c2cc1OC | > 40 µM (inactive) |
| Cc1[nH]c(=O)c(C(=O)C=Cc2ccc(Br)cc2)c2c1CCCC2 | 2.57 µM (active) |
| Cc1[nH]c(=O)c(C(=O)C=Cc2cccc(Br)c2)c2c1CCCC2 | 0.67 µM (active) |
| COc1cc2ncnc(Sc3ccc(Cl)cc3)c2cc1OC | > 40 µM (inactive) |
| COc1cc2ncnc(Nc3cccc(Cl)c3)c2cc1OC | > 40 µM (inactive) |
| CCS(=O)(=O)c1ccc(O)c(NC(=O)COc2cccc(C)c2)c1 | > 40 µM (inactive) |
| COc1ccccc1OCC(=O)Nc1cc(C)ccc1O | 0.018 µM (active) |
| Cc1cccc(OCC(=O)Nc2ccc(O)cc2)c1 | 6.62 µM (active) |
| Cc1ccc(O)c(NC(=O)COc2cccc(C)c2C)c1 | > 40 µM (inactive) |
| Cc1cccc(OCC(=O)Nc2ccc(C)c(C)c2)c1 | > 40 µM (inactive) |
| Cc1ccc(O)c(NC(=O)COc2cc(C)ccc2C)c1 | 1.36 µM (active) |
| CCc1cccc(Nc2ncnc3cc(OCCOC)c(OCCOC)cc23)c1 | > 40 µM (inactive) |
| Cc1cccc(OCC(=O)Nc2cc(C)c(C)cc2O)c1 | > 40 µM (inactive) |
| COc1cc2ncnc(Nc3ccc(F)c(F)c3)c2cc1OC | > 40 µM (inactive) |
| Cc1cc2ncc(-c3ccc(O)c(O)c3)nc2cc1C | 0.36 µM (active) |
| COc1ccc(OCC(=O)Nc2cc(C)ccc2O)cc1 | 2.01 µM (active) |
